The record followed here is PubChem BioAssay (Tox21).

Assay [1] can be described thus: Nuclear factor erythroid 2-related factor 2/antioxidant responsive element (Nrf2/ARE) small molecule agonists: qHTS cell viability counter screen in human keratinocytes (AID 1919968; active means well fitted curve in the direction sought with a large enough effect in the repeat runs; an effect the other way counts as inactive or inconclusive; further: nearly all actives have a fitted effect of over 55% in size). The method, boiled down: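 HaCaT ARE reporter line, 1,500 cells/well; 5 h settle, 37 C/5% CO2; cpd in DMSO pinned; 23 h exposure; CellTiter-Fluor, 1 h; fluorescence.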
In general terms: In qHTS, concentration-response curves come from the screen itself.

Assay [2] is described as follows: Nuclear factor erythroid 2-related factor 2/antioxidant responsive element (Nrf2/ARE) small molecule agonists: luciferase reporter gene qHTS assay in human keratinocytes (AID 1919969). Further: nearly all actives have a fitted effect of over 35% in size. Background: In a reporter assay the amount or activity of a reporter protein is the signal.
The target of assay [3] is Gonadotropin-releasing hormone receptor (Homo sapiens) (UniProt P30968). The assay can be described thus: Human gonadotropin-releasing hormone receptor (GnRHR) small molecule agonists, calcium flux assay in GnRHR-HEK293 cells (AID 1920063). Further: nearly all actives have a fitted effect of over 35% in size. An outline of the steps: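 GnRHR-HEK293, 1500 cells/well, 18 h 37 C/5% CO2; Ca dye 1 h 37 C; cpd pinned (DMSO), agonist mode; kinetic FL 480/540, 3 min, 1 s reads; 15 conc, n=3.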

The target of assay [4] is KiSS-1 receptor (Homo sapiens) (UniProt Q969F8). The assay can be described thus: Human kisspeptin (KISS1R) small molecule agonists, calcium flux assay in KISS1R-HEK293 cells (AID 1920064; active means well fitted curve in the direction sought with a large enough effect in the repeat runs; an effect the other way counts as inactive or inconclusive). The method, boiled down: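 Stable human KISS1R HEK293 line; 18 h plating, 37 C/5% CO2; calcium dye 1 h 37 C; compound pin transfer; kinetic fluorescence Ex/Em 480/540, 3 min.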
(A change in cytosolic calcium serves as a functional read-out for many receptors and channels.)

The nature of assay [5]: G protein-coupled receptor (GPCR) small molecule agonists, calcium flux assay: HEK293 wild type cell line counter screen (AID 1920065). An outline of the steps:
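Kinetic fluorescence at Ex/Em 480/540, recorded every second over 3 min, served as the read-out after compound addition. Each compound was tested at 15 concentrations in triplicate on cells pre-loaded with calcium dye for 1 h.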

The nature of assay [6]: p53 small molecule agonists, cell-based qHTS assay with human liver microsomes: qHTS cell viability counter screen (AID 1963579). Further: nearly all actives have a fitted effect of over 45% in size. The method, boiled down:
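Metabolically activated exposure: compounds, human liver microsomes and NADPH (0.5 mg/mL final apiece) were added to p53RE-bla cells seeded 5 h earlier, left 16 h at 37 C, and then assessed for viability by CellTiter-Glo luminescence.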

Assay [7] can be described thus: p53 small molecule agonists, cell-based qHTS assay: qHTS cell viability counter screen (AID 1963581). Further: nearly all actives have a fitted effect of over 45% in size. An outline of the steps: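 HCT-116 p53RE-bla cells, 4,000/well, plated 5 h before compound pin transfer; 16 h at 37 C; bla substrate 2 h RT; then CellTiter-Glo, 30 min RT, luminescence.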
The target in assay [8] is 5-hydroxytryptamine receptor 2A (Homo sapiens) (UniProt P28223). Nature of the assay: 5-hydroxytryptamine receptor 2A (HTR2A) small molecule antagonists, cell-based qHTS assay (AID 1963586). Further: nearly all actives have a fitted effect of over 45% in size. Further: potency means the concentration at half of the fitted maximal effect. The method, boiled down: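 Antagonist-mode intracellular calcium assay: DOI (4 nM) added after 5 min compound pre-incubation at room temperature to dye-loaded HTR2A-CHO cells. Fluorescence followed for 3 min, sampled every second.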

The target is the same in assay [9]. Nature of the assay: 5-hydroxytryptamine receptor 2A (HTR2A) small molecule agonists, cell-based qHTS assay (AID 1963587). Further: nearly all actives have a fitted effect of over 30% in size. The method, boiled down:
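CHO cells stably expressing human HTR2A, plated 18 h, loaded with calcium dye 1 h at 37 C. Agonist mode: compounds added and intracellular calcium fluorescence recorded kinetically for 2 min at 1 sec intervals.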

Assay [10] has as its target Muscarinic acetylcholine receptor M1 (Homo sapiens) (UniProt P11229). The assay can be described thus: Cholinergic receptor muscarinic 1 (CHRM1) small molecule antagonists, cell-based qHTS assay (AID 1963588). Further: nearly all actives have a fitted effect of over 40% in size. Further: potency means the concentration at half of the fitted maximal effect. An outline of the steps:
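CHRM1-CHO calcium-flux assay, antagonist mode. Cells were seeded 18 h, dye-loaded 1 h at 37 C and given compound for 5 min at RT, then acetylcholine was added at 50nM. FDSS fluorescence was read 3 min; 15 concentrations, three runs.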

Assay [11] has the same target. The assay can be described thus: Cholinergic receptor muscarinic 1 (CHRM1) small molecule agonists, cell-based qHTS assay (AID 1963589). Further: nearly all actives have a fitted effect of over 35% in size. An outline of the steps:
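Human M1 in stable CHO line; 18 h plating, 1 h dye load 37 C; cpd added (agonist mode); Ca2+ fluorescence kinetic read, 1 s intervals; 15 conc, 3 runs.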

Assay [12] is described as follows: cAMP Responsive Elements (CRE) small molecule agonists, cell-based qHTS assay (AID 1963590). The method, boiled down:
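HEK 293T CRE-bla, 2,000 cells/well, 18 h preincubation 37 C/5% CO2; cpds (DMSO) pinned, 3 h; LiveBLAzer B/G FRET substrate, 2 h RT.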

For assay [13], the target named is Beta-2 adrenergic receptor (Homo sapiens) (UniProt P07550). The assay can be described thus: Adrenergic beta2 receptor (ADRB2) small molecule antagonists, cell-based qHTS assay (AID 1963592). Further: series mostly up to about 92 µM; nearly all actives have a fitted effect of over 50% in size. The method, boiled down: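 Cells (CHO, stable ADRB2 overexpression) incubated 18-20hr at 37C; compounds added from DMSO; agonist mix (1nM isoproterenol, 100uM IBMX, 25uM Ro-20-1724) added; 0.5hr RT; d2-cAMP and anti-cAMP-cryptate added; 1hr RT; 665/615 nm read.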

For assay [14] the target is unchanged. Nature of the assay: Adrenergic beta2 receptor (ADRB2) small molecule agonists, cell-based qHTS assay (AID 1963593).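 Further: CHO cells stably overexpressing human ADRB2.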 The method, boiled down:
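CHO cells stably over-expressing ADRB2 were plated overnight at 37C, then dosed with compounds plus a stimulation mix containing 100uM IBMX and 25uM Ro-20-1724 for 0.5hr at room temperature. cAMP was measured by HTRF competition, 1hr.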

Assay [15] deals with D(2) dopamine receptor (Homo sapiens) (UniProt P14416). The assay can be described thus: Dopamine D2 receptor (DRD2) small molecule agonists, cell-based qHTS assay (AID 1963594). Further: nearly all actives have a fitted effect of over 35% in size. An outline of the steps: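 HEK293 cells stably expressing human DRD2, pre-treated with PDE inhibitor Ro20-1724 (0.1 mM final) and compound 10 min at room temperature, then stimulated with NKH477 (200nM […]) for 30 min. cAMP read by HTRF (665/620 nm).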

Assay [16] shares this target. Nature of the assay: Dopamine D2 receptor (DRD2) small molecule antagonists, cell-based qHTS assay (AID 1963595; active means well fitted inhibition curve with a large enough effect in the signal ratio in the repeat runs, with a control signal flat; the % refers to the signal ratio; further: potency means the concentration at half of the fitted maximal effect). An outline of the steps: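 HTRF cAMP read-out at 665 and 620 nm emission (340 nm excitation). Antagonist mode: compounds were tested against 12 nM quinpirole in DRD2-HEK293 cells, with 200 nM NKH477 raising cAMP and 0.1 mM Ro20-1724 blocking its breakdown.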

Assay [17] is described as follows: cAMP Responsive Elements (CRE) small molecule antagonists, cell-based qHTS assay (AID 1963591; active means well fitted inhibition curve with a large enough effect in the signal ratio in the repeat runs, not every such curve was filed as active; the % refers to the signal ratio). An outline of the steps:
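Beta-lactamase reporter read by FRET substrate (LiveBLAzer B/G) after 2 h at room temperature. CRE-bla HEK293T cells had received compound plus 0.25 uM (final) NKH477 for 3 h at 37 °C.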

A short description of assay [18]: p53 small molecule agonists, cell-based qHTS assay with rat liver microsomes: qHTS cell viability counter screen (AID 1963580). Further: nearly all actives have a fitted effect of over 45% in size. The method, boiled down:
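Viability is assessed in parallel with the p53 reporter read: HCT-116 p53RE-bla cells receive compounds plus rat microsomes and NADPH (0.5 mg/mL final apiece), incubate 16 h at 37 C, and then CellTiter-Glo luminescence is recorded.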

Assay [19] is described as follows: p53 small molecule agonists, cell-based qHTS assay (AID 1963582; active means well fitted activation curve with a large enough effect in the signal ratio in the repeat runs, not every such curve was filed as active; the % refers to the signal ratio). An outline of the steps: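 Reporter line: p53RE-bla. Pre-incubation 5 h, 37 C, 5% CO2; compound (DMSO, pin tool) 16 h, 37 C; B/G FRET substrate 2 h RT; fluorescence intensity read.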

Each structure is given as a SMILES string. Unmarked numbers belong to inactive results. Inconclusive results are not listed. Active and inactive are the calls of the source. Unless noted, the call rests on the fitted dose curve.
On the % scale 0 is the no-effect control and ±100 the full control effect.

Chain of Beta-2 adrenergic receptor (Homo sapiens) (P07550 whole entry, looked up): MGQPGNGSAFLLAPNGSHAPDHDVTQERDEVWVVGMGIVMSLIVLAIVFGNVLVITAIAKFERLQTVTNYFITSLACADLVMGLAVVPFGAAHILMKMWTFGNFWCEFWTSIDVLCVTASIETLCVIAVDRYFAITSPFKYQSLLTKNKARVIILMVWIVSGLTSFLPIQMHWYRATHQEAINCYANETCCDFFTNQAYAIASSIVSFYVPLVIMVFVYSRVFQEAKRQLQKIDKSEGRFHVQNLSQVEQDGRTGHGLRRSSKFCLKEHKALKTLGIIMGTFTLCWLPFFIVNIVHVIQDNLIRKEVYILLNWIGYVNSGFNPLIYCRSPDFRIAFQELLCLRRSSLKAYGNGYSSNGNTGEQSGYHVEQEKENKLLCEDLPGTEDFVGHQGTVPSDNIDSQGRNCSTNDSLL
Chain of D(2) dopamine receptor (Homo sapiens) (P14416 whole entry, looked up): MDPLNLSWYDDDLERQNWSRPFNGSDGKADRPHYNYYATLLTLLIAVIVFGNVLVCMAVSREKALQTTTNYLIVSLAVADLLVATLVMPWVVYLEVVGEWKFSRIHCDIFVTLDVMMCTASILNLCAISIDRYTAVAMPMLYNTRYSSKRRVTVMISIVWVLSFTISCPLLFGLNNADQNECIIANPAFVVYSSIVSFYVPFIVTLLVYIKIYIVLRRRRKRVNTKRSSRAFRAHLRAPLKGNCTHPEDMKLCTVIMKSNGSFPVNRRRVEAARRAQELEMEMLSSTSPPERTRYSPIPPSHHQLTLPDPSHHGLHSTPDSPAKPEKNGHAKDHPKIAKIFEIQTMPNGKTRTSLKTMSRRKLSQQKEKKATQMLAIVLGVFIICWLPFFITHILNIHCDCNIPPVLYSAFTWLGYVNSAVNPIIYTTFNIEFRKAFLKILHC
Chain of KiSS-1 receptor (Homo sapiens) (Q969F8 whole entry, looked up): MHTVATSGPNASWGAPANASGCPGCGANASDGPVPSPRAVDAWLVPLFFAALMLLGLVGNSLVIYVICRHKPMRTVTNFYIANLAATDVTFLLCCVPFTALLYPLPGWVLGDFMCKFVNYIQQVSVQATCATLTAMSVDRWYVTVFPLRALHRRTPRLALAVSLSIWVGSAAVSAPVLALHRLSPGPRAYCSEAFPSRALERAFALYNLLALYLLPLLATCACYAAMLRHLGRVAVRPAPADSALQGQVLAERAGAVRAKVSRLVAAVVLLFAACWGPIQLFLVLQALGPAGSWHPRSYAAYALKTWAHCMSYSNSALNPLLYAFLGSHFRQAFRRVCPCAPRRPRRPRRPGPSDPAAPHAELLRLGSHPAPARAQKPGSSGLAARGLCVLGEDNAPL
Chain of 5-hydroxytryptamine receptor 2A (Homo sapiens) (P28223 whole entry, looked up): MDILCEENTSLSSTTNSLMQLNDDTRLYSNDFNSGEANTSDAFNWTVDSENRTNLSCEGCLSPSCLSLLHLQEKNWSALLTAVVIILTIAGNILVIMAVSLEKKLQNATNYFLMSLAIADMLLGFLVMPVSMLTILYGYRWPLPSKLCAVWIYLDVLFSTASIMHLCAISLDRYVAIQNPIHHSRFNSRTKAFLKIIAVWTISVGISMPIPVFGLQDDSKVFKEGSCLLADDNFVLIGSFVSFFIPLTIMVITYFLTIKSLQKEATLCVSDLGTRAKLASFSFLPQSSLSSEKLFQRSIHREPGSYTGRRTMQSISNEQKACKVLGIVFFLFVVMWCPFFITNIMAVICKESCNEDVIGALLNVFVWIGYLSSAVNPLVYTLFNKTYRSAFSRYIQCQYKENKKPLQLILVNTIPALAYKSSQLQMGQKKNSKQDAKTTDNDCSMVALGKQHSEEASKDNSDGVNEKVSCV
Chain of Gonadotropin-releasing hormone receptor (Homo sapiens) (P30968 whole entry, looked up): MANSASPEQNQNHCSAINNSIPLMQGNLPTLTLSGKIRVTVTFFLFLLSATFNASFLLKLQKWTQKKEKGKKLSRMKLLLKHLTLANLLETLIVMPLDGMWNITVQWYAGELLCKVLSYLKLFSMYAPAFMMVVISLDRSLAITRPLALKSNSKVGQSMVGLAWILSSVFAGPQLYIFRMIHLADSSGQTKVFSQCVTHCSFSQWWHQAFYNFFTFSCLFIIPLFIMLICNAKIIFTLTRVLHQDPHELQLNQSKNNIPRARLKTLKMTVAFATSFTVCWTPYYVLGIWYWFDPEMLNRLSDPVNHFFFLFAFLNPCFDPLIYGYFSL
Chain of Muscarinic acetylcholine receptor M1 (Homo sapiens) (P11229 whole entry, looked up): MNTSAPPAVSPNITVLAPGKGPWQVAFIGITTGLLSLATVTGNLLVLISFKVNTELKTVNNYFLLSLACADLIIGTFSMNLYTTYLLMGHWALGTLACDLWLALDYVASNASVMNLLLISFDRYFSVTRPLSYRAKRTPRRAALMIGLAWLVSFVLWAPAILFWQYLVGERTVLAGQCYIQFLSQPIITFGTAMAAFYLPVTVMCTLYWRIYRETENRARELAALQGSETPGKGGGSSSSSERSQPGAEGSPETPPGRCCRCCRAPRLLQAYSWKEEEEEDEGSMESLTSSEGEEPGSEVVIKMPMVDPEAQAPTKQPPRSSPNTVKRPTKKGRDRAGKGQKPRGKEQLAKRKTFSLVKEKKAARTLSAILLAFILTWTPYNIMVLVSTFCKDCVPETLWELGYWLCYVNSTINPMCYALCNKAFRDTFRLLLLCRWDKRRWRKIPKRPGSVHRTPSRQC

Turning to `O=C1CCC(=O)N1Cl`, the Potency entry in [1], in assay [2], in [3], in [4], in [5] and in [6] was “inactive” throughout. Also, the Potency entry in assay [7], in [8], in [9], in assay [10], in assay [11] and in assay [12] was “inactive” each time. Also, the Potency result in [13], in assay [14], in assay [15] and in assay [16] was “inactive” in each case.
For the compound `CCC(C)COC(C)=O` (stereo not given), the Potency entry in [1], in [2], in assay [3], in [4], in assay [5] and in assay [6] was “inactive” each time. Further, the Potency entry in [7], in [8], in assay [9], in [10], in assay [11] and in assay [12] was “inactive” in each case. Further, the Potency result in [17], in [13], in assay [15] and in assay [16] was “inactive” in each case.
`CN1CC(=O)N2[C@H](c3ccc4c(c3)OCO4)c3[nH]c4ccccc4c3C[C@@H]2C1=O`: the Potency entry in assay [1], in [2], in assay [3], in assay [4], in assay [5] and in assay [6] was “inactive” throughout. Also, the Potency result in assay [7], in [8], in [9], in assay [10], in assay [11] and in [12] was “inactive” in each case. Besides, the Potency result in [17], in [13], in assay [14] and in assay [16] was “inactive” each time.
As to `C1CCCCCCCCCCC1`, the activity change, negative = cytotoxicity is 0.761% [at 19 µM] in [1] and 0.482% [at 13.5 µM] in [18]. The activity, positive = activation in assay [2] is -8.94% [at 19 µM]. For the same compound, the activity change in assay [3] is -0.293% [at 11.8 µM, active compounds read high]. Moreover, the activation in assay [4] is 1.26% [at 15.8 µM]; in [5], -0.978% [at 11.8 µM]; in [9], -0.851% [at 15.9 µM]; in [11], -0.458% [at 15.8 µM]; in assay [12], -0.929% [at 19 µM]; in assay [15] it was -2.66% [at 19 µM]. Besides, the activity, negative = inhibition in assay [8] was -15.5% [at 12.7 µM]; in assay [10], 10.4% [at 12.6 µM]. The activity change, negative = inhibition was -1.59% [at 18.9 µM] in [17], 0.327% [at 19 µM] in assay [13] and -0.815% [at 18.9 µM] in assay [16].
`CC(=O)c1ccc2c(c1)N(CCCN(C)C)c1ccccc1S2`: the Potency result in assay [1], in assay [2], in assay [3], in assay [4], in assay [5] and in assay [6] was “inactive” each time. Also, the Potency result in assay [19], in [9], in assay [11], in [12] and in assay [17] was “inactive” each time. Besides, the figures for the Potency in [8], in assay [10] and in [16] were 25.9 nM (active), 410 nM (active) and 1680 nM (active), respectively.
As to `CCO[C@H](Cc1ccc(OCCc2ccc(OS(C)(=O)=O)cc2)cc1)C(=O)O`, the Potency entry in assay [1], in assay [2], in assay [3], in assay [4], in assay [5] and in assay [6] was “inactive” in each case. Further, the Potency entry in [7], in [10], in assay [11], in [12], in assay [17] and in assay [15] was “inactive” each time.
For `CC(C)(C)C(O)/C=C/c1ccc2c(c1)OCO2` (stereo not given), the Potency entry in [1], in assay [2], in assay [3], in assay [4], in [5] and in assay [18] was “inactive” throughout. The Potency result in assay [7], in assay [8], in [9], in assay [10], in assay [12] and in assay [17] was “inactive” each time. For the same compound, the Potency result in assay [13], in assay [15] and in [16] was “inactive” in each case.
For `CCOC(=O)OC(C)OC(=O)[C@@H]1N2C(=O)[C@@H](NC(=O)[C@H](N)c3ccccc3)[C@H]2SC1(C)C` (stereo not given in full), the Potency result in assay [1], in assay [2], in assay [3], in [4], in assay [5] and in assay [18] was “inactive” in each case. Moreover, the Potency entry in [7], in [9], in assay [10], in assay [12], in assay [17] and in [13] was “inactive” throughout. In addition, the Potency result in [15] and in assay [16] was “inactive” each time.
Turning to `O=C(O)CCSSCCC(=O)O`, the Potency entry in assay [1], in assay [2], in assay [3], in assay [4], in assay [5] and in assay [18] was “inactive” in each case. In addition, the Potency entry in assay [7], in assay [8], in assay [9], in [10], in assay [11] and in assay [12] was “inactive” in each case. Moreover, the Potency result in assay [17], in [13], in [14], in assay [15] and in [16] was “inactive” throughout.
